Laboratory results from PubChem BioAssay.
Active and inactive are the calls of the source.

Columns and labels:
[1] = small molecules captured by biotinylated probe aFSTL3 – biochemical, small-molecule microarray, fluorescence 635/667, stem cell growth factor project, primary screen (AID 1064); conditions: higher = more signal;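 also: measures binding of the biotinylated anti-FSTL3 antibody to printed compounds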
[2] = binders from COS7 lysate, DM2A8 probe, primary screen, torsin A project, cell lysate, small-molecule microarray, fluorescence 635/667 (AID 1065); conditions: higher = more signal, COS7 lysate expressing mutant human TOR1A
[3] = small molecules captured by biotinylated probe aFGF2 – biochemical, small-molecule microarray, fluorescence 635/667, stem cell growth factor project, primary screen (AID 1067); conditions: higher = more signal;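 also: measures binding of biotinylated aFGF2 protein to printed compounds on slides; z-score merges feature fluorescence and signal-to-noise across triplicate slides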
[4] = small molecules captured by biotinylated probe aFGF10 – biochemical, small-molecule microarray, fluorescence 635/667, stem cell growth factor project, primary screen (AID 1071); conditions: higher = more signal;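 also: score merges 667 nm spot intensity and signal to noise from triplicate slides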
[5] = target: Neurogenic locus notch homolog protein 2 (Homo sapiens) (UniProt Q04721); test: small molecules binding Notch2 protein – biochemical, small-molecule microarray, 635 nm fluorescence, stem cell growth factors, primary screen (AID 1073); conditions: higher = more signal
[6] = target: Pro-neuregulin-1, membrane-bound isoform (Homo sapiens) (UniProt Q02297); test: small molecules binding neuregulin-1 protein – biochemical, small-molecule microarray, fluorescence 635/667, psychiatric disease protein project, primary screen (AID 1075); conditions: NRG1 binding, 635 nm fluorescence, higher = more signal;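 also: score combines 667 nm spot fluorescence with signal to noise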
[7] = tested on: Neuregulin-1 EGF-like domain; test: small molecules binding NRG1 EGF domain – biochemical, small-molecule microarray, 635 nm fluorescence, primary screen (AID 1081); conditions: higher = more signal;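 also: binding of the protein to compounds printed on small-molecule microarray slides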
[8] = FRG1 expression reporter modulators in myotubes – cell-based, C2C12 myotubes, firefly/Renilla luciferase, luminescence, FRG1 inhibition for FSHD, primary screen (AID 1084); conditions: FRG1 promoter luciferase, higher = more signal, called active from +8 up or from −8 down
[9] = small molecules captured by biotinylated probe aFST – biochemical, small-molecule microarray, fluorescence 635/667, stem cell growth factor project, primary screen (AID 1086); conditions: higher = more signal;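 also: score merges 667 nm fluorescence with signal-to-noise of each printed compound spot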
[10] = binders of probe aHhip on microarray, primary screen, stem cell growth factor project, biochemical, small-molecule microarray, fluorescence 635/667 (AID 1087); conditions: higher = more signal;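 also: score merges spot fluorescence at 667nm with spot signal to noise ratio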

Pro-neuregulin-1, membrane-bound isoform (Homo sapiens), sequence (Q02297 whole entry, looked up, the tested form may be a part, canonical isoform): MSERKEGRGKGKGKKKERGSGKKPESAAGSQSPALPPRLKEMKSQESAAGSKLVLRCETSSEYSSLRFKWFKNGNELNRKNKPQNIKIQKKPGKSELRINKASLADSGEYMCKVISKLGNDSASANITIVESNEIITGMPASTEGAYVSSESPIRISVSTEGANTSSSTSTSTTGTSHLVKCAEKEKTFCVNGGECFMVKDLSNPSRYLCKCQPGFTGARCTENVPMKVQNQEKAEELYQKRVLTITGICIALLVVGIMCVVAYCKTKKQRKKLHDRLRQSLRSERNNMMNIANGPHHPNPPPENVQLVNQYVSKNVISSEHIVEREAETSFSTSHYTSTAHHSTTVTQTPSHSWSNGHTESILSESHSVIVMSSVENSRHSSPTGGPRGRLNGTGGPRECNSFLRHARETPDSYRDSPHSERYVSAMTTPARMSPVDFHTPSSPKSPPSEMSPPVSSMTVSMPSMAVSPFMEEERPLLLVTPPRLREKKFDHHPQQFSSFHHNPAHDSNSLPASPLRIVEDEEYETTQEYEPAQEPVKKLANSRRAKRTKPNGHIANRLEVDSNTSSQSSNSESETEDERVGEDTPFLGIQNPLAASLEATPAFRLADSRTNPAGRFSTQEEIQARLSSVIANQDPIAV
Neurogenic locus notch homolog protein 2 (Homo sapiens), sequence (Q04721 whole entry, looked up, canonical isoform): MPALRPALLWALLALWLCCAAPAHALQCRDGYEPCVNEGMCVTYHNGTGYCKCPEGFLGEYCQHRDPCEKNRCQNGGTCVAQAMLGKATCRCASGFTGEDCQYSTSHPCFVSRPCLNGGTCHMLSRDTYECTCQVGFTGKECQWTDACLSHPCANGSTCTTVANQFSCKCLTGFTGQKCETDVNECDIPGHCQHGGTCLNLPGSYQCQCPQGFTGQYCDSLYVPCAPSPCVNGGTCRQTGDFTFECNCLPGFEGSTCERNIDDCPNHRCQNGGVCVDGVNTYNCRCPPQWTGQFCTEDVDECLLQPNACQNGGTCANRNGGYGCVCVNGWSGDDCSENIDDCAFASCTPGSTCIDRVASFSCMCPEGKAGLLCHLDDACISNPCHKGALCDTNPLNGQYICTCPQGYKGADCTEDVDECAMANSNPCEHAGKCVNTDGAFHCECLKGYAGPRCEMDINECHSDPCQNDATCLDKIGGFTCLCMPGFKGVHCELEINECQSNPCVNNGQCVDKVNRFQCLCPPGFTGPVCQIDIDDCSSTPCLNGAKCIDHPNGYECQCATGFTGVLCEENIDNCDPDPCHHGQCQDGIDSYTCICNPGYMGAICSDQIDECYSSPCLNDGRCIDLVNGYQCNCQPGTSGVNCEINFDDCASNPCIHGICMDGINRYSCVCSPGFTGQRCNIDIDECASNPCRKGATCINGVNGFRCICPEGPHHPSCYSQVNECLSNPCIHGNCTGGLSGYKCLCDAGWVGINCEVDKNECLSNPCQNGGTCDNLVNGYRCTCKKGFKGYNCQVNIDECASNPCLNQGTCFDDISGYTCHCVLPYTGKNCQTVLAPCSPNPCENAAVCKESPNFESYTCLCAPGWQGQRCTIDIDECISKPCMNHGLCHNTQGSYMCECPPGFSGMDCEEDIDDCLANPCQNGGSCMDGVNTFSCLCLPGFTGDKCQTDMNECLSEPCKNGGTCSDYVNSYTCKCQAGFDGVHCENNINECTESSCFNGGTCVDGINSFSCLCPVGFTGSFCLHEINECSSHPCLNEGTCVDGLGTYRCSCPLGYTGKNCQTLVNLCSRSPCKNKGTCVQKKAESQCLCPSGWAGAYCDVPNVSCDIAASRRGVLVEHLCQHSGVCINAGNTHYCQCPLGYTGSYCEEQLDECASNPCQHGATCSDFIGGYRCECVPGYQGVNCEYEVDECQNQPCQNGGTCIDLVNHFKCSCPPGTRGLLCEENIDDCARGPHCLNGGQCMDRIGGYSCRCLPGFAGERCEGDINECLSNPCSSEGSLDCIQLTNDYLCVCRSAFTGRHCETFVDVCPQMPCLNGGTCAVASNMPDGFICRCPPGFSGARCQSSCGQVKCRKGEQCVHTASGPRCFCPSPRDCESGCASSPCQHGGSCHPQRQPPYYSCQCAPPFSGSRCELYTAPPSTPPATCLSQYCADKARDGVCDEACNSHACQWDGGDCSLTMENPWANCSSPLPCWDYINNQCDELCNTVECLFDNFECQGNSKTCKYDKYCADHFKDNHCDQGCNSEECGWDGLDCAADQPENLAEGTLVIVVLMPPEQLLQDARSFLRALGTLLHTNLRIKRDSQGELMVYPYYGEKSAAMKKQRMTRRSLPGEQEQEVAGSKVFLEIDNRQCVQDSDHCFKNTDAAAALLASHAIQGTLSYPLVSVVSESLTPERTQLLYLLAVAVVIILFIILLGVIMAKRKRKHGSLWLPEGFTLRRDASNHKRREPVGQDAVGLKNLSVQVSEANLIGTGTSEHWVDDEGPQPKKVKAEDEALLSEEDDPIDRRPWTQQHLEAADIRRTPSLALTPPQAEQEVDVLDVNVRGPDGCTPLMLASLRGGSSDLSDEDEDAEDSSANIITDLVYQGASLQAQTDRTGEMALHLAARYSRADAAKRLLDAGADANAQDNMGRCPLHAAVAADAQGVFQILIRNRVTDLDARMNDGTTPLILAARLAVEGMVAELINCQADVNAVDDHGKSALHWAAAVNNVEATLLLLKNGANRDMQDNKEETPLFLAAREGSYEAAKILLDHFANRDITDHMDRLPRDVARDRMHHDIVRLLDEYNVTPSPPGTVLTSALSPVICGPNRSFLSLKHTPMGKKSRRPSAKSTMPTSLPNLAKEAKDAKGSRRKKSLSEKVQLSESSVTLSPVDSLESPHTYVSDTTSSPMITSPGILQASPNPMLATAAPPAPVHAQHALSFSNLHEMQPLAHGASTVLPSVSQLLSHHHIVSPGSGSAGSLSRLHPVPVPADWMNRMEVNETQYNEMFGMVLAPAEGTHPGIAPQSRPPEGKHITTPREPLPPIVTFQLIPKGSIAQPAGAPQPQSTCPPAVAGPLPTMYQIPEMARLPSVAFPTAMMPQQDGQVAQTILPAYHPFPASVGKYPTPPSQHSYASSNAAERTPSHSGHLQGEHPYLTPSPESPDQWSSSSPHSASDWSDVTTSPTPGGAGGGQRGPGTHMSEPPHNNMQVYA

Row | SMILES | composite z-score [1] | composite z-score [2] | composite z-score [3] | composite z-score [4] | composite z-score [5] | composite z-score [6] | composite z-score [7] | z-score [8] | composite z-score [9] | composite z-score [10]
1 | CCCCCN1CC=CC23O[C@@H]4C=CCOC(=O)[C@@H]4[C@H]2C(=O)N(CCCCCCO)[C@@H]3C1=O (stereo not given in full) | 0.729 | -0.859 | -0.133 | -0.237 | -1.14 | 2.35 | 0.975 | 0.428 (inactive) | -0.823 | -0.429
2 | CCCC[C@@H]1C[C@H]1[C@@H](NS(=O)(=O)c1cccc2cccnc12)c1ccc(-c2ccccc2)cc1 | 0.682 | -0.165 | 0.0011 | 0.0132 | 0.523 | 0.071 | 0.918 | 0.448 (inactive) | 0.436 | -0.0123
3 | Cc1ccc(S[C@]2(C(=O)O)CC(=O)N(Cc3ccccc3)[C@@H]2c2ccc(CO)cc2I)cc1 | 0.481 | -0.421 | -0.0494 | -0.333 | -0.143 | 1.8 | 1.03 | -0.406 (inactive) | -0.255 | -0.0994
4 | COCC(=C=CC[C@@H](O)c1ccccc1OCCO)CCO | -0.181 | 0.44 | 0.0201 | 0.492 | 0.375 | 0.19 | 1.27 | 0.0373 (inactive) | 0.175 | -0.0618
5 | CO[C@@H]1COC(=O)CCC[C@@H](C)[C@H](OC)COC(=O)[C@H](Cc2ccccc2)NC(=O)CC=C[C@H]1C | -0.0731 | 1.42 | -0.186 | -0.904 | -1.13 | -0.87 | -1.25 | 0.0446 (inactive) | -0.104 | -0.134
6 | CCOC(=O)[C@H](Cc1ccccc1)NC(=O)CCC1CC(OC(=O)NCc2ccc3c(c2)OCO3)CC2(CCCC(COC(=O)NCc3ccccc3)O2)O1 (stereo not given in full) | -0.0824 | 0.204 | -0.0103 | 0.697 | 0.808 | 0.317 | 0.718 | 1.54 (inactive) | 0.393 | 0.0505
7 | O=C1[C@H]2[C@H]3[C@H](O)[C@H](O)CC(=NO[C@@H]4O[C@H](CO)[C@@H](O)[C@H](O)[C@H]4O)[C@H]3CC[C@H]2C(=O)N1C1CCCCC1 | -0.332 | 1.49 | -0.0659 | -0.0948 | 0.028 | -0.197 | 0.995 | -0.225 (inactive) | 0.276 | 0.841
8 | COCCCNC(=O)[C@@]1(CCS(=O)(=O)c2ccccc2)N=C(c2ccc(OCCCO)cc2)O[C@H]1c1ccccc1 | 0.958 | 1.5 | 0.378 | 1.18 | 0.674 | 1.25 | 1.31 | -1.23 (inactive) | 0.56 | 2.04
9 | O=C1C[C@@H](O)[C@@H](O)[C@@H]2[C@@H]3C(=O)N(c4cccc(Oc5ccccc5)c4)C(=O)[C@@H]3CC[C@@H]12 | -0.557 | 0.272 | -0.0598 | 0.516 | 1.26 | 0.713 | 1.01 | -0.211 (inactive) | 0.0399 | 0.0659
10 | CC(C)C[C@@H]1NC(=O)[C@H]2C[C@@H](C(=O)O)[C@@H](c3ccc(O)cc3)N2C1=O | 1.29 | 1.31 | -0.087 | -0.211 | -0.506 | 1.47 | 1.29 | 6.75 (inactive) | 0.123 | 0.613
11 | CCOC(=O)NN=C1C[C@@H](O)[C@@H](O)[C@@H]2[C@@H]3C(=O)N(C(C)(C)C)C(=O)[C@@H]3CC[C@@H]12 | -0.295 | 0.721 | 0.0014 | 0.177 | 0.394 | -0.904 | -1.83 | -0.0445 (inactive) | 0.577 | -0.0994
12 | O=C1[C@H]2[C@H]3[C@H](O)[C@H](O)CC(=NO[C@@H]4O[C@H](CO)[C@@H](O)[C@H](O)[C@H]4O)[C@H]3CC[C@H]2C(=O)N1Cc1ccccc1 | -0.658 | 0.0571 | -0.116 | 0.602 | 1.4 | -0.328 | 0.0944 | 0.632 (inactive) | 0.564 | 0.199
13 | CCN(CC)c1ccc(N2CC=CC34O[C@@H]5/C=C\CCC(C)OC(=O)C5[C@H]3C(=O)N(CCCO)[C@@H]4C2=O)cc1 (stereo not given in full) | 0.678 | 0.215 | -0.0766 | 0.408 | -0.659 | 0.63 | 1.58 | 0.957 (inactive) | -0.444 | -0.0237
14 | COc1ccc(-c2ccc3c(n2)CCCN3CC(O)CN2CCCc3nc(C)c(C)cc32)cc1 (stereo not given) | 0.683 | 1.55 | 0.126 | 0.961 | 0.63 | 0.641 | 0.732 | 3.33 (inactive) | 1.02 | 0.38
15 | COC(=O)C1=C(C)N(Cc2ccccc2)[C@]23O[C@](C(=O)OC)(C(=O)N2[C@@H]1c1ccccc1)[C@H]1CCOC(=O)[C@H]13 | -0.602 | 0.601 | -0.0956 | 0.649 | 0.783 | -0.146 | 0.815 | -0.203 (inactive) | 0.0592 | -0.0645
16 | COc1ccc(O[C@H]2C=C[C@@H](c3ccccc3)O[C@@H]2COC(=O)CCC(C)=NO[C@H](C)c2cn([C@@H]3COC[C@H]3O)nn2)cc1 | -0.672 | 0.518 | -0.125 | 0.323 | 0.483 | 0.489 | 0.586 | 1.39 (inactive) | 0.0701 | -0.411

Row | SMILES | composite z-score [1] | composite z-score [2] | composite z-score [3] | composite z-score [4] | composite z-score [5] | composite z-score [6] | composite z-score [7] | z-score [8] | composite z-score [9] | composite z-score [10]
17 | CC(=O)OC[C@H]1O[C@H](CCON=C[C@@H](C)[C@H](OCc2ccccc2)C(C)C)C=C[C@@H]1OC(C)=O | -0.567 | 0.57 | -0.101 | 0.114 | -0.113 | -0.114 | -0.339 | 0.447 (inactive) | 0.0538 | 0.312
18 | C/C=C\[C@@H](NCc1ccccc1Br)[C@@H](O)Cc1ccccc1 | 1.08 | -0.441 | -0.151 | -0.75 | -1.46 | -0.0182 | -0.537 | -0.445 (inactive) | -0.336 | -0.236
19 | C=CC[C@@H]1C=C[C@H](ON=C2c3cc(OC)ccc3O[C@H](c3cccc(OC)c3)[C@H]2O)[C@@H](CO)O1 | -0.342 | 0.0359 | -0.1 | 0.415 | 0.144 | 0.0499 | -0.199 | -0.577 (inactive) | 0.127 | -0.0994
20 | COc1ccccc1CN1C(=O)c2ccccc2[C@@]2(Cc3ccccc3N(C(C)C)C2=O)[C@@H]1c1ccc(CO)cc1 | -0.111 | -0.336 | -0.186 | -0.689 | -0.294 | -0.0492 | -0.723 | -2.45 (inactive) | 0.351 | -0.374
21 | C[C@@H]1C=CCC(=O)OC[C@H](C)C(=O)OC[C@H]2O[C@H]1C=C[C@H]2O | -0.414 | 0.304 | 0.0033 | 0.44 | 0.112 | -0.175 | 0.615 | -0.538 (inactive) | 0.512 | 0.106
22 | CN1C(=O)C2C(C1=O)C1C=C(CCCO)C2C(c2ccc(CN3CCCC3)cc2)N1C (stereo not given) | 0.192 | 0.249 | -0.0902 | -0.302 | -0.291 | 0.0016 | 0.725 | 0.243 (inactive) | -0.424 | 0.0749
23 | COC(=O)[C@@H]1CC[C@H](C)[C@@H](c2ccc(C)cc2)N1C(=O)c1ccc(C=NOC[C@@H](O)COCc2ccco2)cc1 | 0.852 | 0.239 | -0.226 | -0.58 | -1.83 | -0.96 | -1.04 | 0.495 (inactive) | -0.72 | -0.137
24 | COCC1=C2[C@@H](CCc3ccccc3)OB(O)C[C@@H]2n2c(=O)n(-c3ccccc3)c(=O)n2C1 | -0.163 | -0.106 | -0.0695 | 0.882 | 0.112 | -0.391 | 0.751 | -3.23 (inactive) | -0.373 | -0.236
25 | CCN1C(=O)[C@H]2[C@H]3[C@H](O)[C@H](O)CC(=NOC(C)CN4CCCCc5nc(C)c(C)cc54)[C@@H]3CC[C@H]2C1=O (stereo not given in full) | -0.698 | 0.532 | -0.138 | 0.223 | 0.462 | -0.531 | -0.274 | 0.682 (inactive) | 0.253 | 0.119
26 | CC(C)c1ccc(NN2C(C(O)c3ccc4c(c3)OCO4)C=CC3C(=O)N(c4ccccc4)C(=O)C32)cc1 (stereo not given) | 0.542 | 0.461 | 0.0899 | 0.839 | 1.34 | 1.82 | 1.24 | 2.22 (inactive) | 1.07 | 0.103
27 | C#C[C@@H]1Oc2ccccc2S(=O)(=O)N2CCC[C@H]12 | -0.311 | 0.143 | -0.114 | 0.0728 | 0.133 | -0.206 | -0.113 | -0.587 (inactive) | 0.214 | -0.0596
28 | C=CCNC(=O)[C@H]1[C@@H]2C(=O)O[C@@H](c3ccccc3)[C@@H](c3ccccc3)N2[C@@H](c2ccc(O)cc2)[C@]12C(=O)N(C(=O)OCCOC)c1ccc(C#CC3=CCCCC3)cc12 | 0.484 | 1.24 | 0.008 | 0.72 | 1.05 | 2.03 | 1.06 | -0.829 (inactive) | 2.01 | 1.75
29 | O=C1CCCC=C1C(O)CCOCc1ccccc1 (stereo not given) | -0.149 | 0.858 | -0.0753 | 0.0674 | -0.175 | -0.573 | 0.28 | 1.58 (inactive) | -0.0364 | -0.236
30 | COC(=O)[C@H](C)NC(=O)[C@@H](C)CO | -0.329 | 1.2 | -0.116 | 0.75 | 0.591 | 0.515 | 1.04 | -0.256 (inactive) | 0.357 | 0.316
31 | CC(=O)O[C@H]1C2=C(C(=O)[C@@H]3O[C@@H]31)[C@H]1C(C)O[C@@H]2[C@@]23C(=O)[C@@H]4O[C@@H]4[C@@H](O)C2=CO[C@H](C)[C@@H]13 (stereo not given in full) | -0.295 | 0.16 | -0.0314 | 0.226 | 0.166 | -0.274 | 0.377 | -1.07 (inactive) | -0.0354 | -0.0645
